Most compounds without a hit are left out; they make up all but 2.9% or so of the library.
HGIII-sPLA2 inh = Blocks human group III sPLA2 activity; QFRET BODIPY PC-A2 liposome hydrolysis, fluorescence; AID 743126; 0.56% of 370,000 active; Q9NZ20; inhibition, % at 12.2 µM;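 active = inhibition above mean plus 3 SD of compounds lying within the high and low control bounds, cut at about 19% in these data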;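 also: 0% = median of test compound wells and 100% = no enzyme DMSO wells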
Myeloid diff MLP = compounds promoting myeloid differentiation; AID 624256; ER-HoxA9 myeloid progenitors, lysozyme-GFP differentiation, flow cytometry; 1% of 360,000 active; calls only at 10 µM;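 active = normalized GFP-positive differentiation at or above the plate's own cutoff, the solvent-only control mean plus 3 SD; inconclusive = no clear call, values can overlap the other calls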;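 also: cells exposed to compound for four days before flow analysis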
ABHD5 PLIN5 PPI = ABHD5-PLIN5 protein interaction inhibition. Split G. princeps luciferase complementation, luminescence, 4 h. 0.78% of 360,000 active. inhibition, % at 4 µM. AID 602281;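 active = inhibition above the mean inhibition across every tested compound plus 3 SD, cut at about 22% in these data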;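 also: 0% = DMSO only wells and the 100% control is not disclosed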
Rtt109 HAT inh = blocks Candida albicans Rtt109/Vps75 acetyltransferase activity. inhibition, % at 34.9 µM. purified Rtt109/Vps75, ThioGlo CoA-SH fluorescence, 4 h. Q5AAJ8. 0.16% of 330,000 active;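 active = inhibition of at least 50% in every replicate; inconclusive = best replicate reaches 50% inhibition but some replicates fall short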
Target sequence (Q5AAJ8 whole entry, looked up): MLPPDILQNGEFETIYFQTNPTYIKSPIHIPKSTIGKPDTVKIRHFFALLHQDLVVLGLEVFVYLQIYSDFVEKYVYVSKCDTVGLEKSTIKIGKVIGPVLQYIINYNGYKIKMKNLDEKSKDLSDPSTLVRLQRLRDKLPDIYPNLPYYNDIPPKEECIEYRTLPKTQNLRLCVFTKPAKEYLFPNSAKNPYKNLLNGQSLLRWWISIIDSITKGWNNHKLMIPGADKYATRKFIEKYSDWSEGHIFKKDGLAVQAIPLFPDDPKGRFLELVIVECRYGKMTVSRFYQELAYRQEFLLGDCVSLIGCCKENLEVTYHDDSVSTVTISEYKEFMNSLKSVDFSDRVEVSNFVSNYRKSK
DAGLB inhibitor = diacylglycerol lipase beta (human) inhibition. Q8NCG7. HEK293T DAGLB membrane lysate, EnzChek fluorogenic substrate. inhibition, % at 5.17 µM. 0.059% of 340,000 active; in the data active = inhibition above about 34%;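 also: 0% = enzyme with vehicle and 100% = wells lacking enzyme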
H9c2 protect = myocardial damage modulation in H9c2 cells. H9c2 cardiomyocytes, H2O2 injury protection, ATPLite, 2 h. protection from H2O2 cell death, % at 20 µM. 0.63% of 360,000 active;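 active = compounds giving at least 50% protection of heart cells from peroxide-induced death in the single-dose screen, raw or plate-pattern-corrected value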;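 also: 0% = DMSO wells with peroxide and 100% = DMSO wells without peroxide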
* marks the source's active call; other numbers are inactive results; i = inactive; ? = inconclusive; · = no result given; + = active, no number.

SMILES	HGIII-sPLA2 inh	Myeloid diff MLP	ABHD5 PLIN5 PPI	Rtt109 HAT inh	DAGLB inhibitor	H9c2 protect
Cc1cc(C)n2c(nc3ccccc32)c1C(=O)NN	-6	i	-6	·	·	5
CCOc1ccccc1NC(=O)Cn1[nH]c(=O)c2ccccc2c1=O	·	i	-14	-4	-5	12
CCS(=O)(=O)c1nc(S(=O)(=O)c2ccc(C)cc2)c(N2CC(C)OC(C)C2)s1 (centres undefined)	4	+	-4	0	1	0
N#Cc1ccc[n+](CC(=O)c2ccc(Cl)cc2)c1	-15	+	7	15	2	2
CC1C/C(=C/c2ccccn2)C(=O)/C(=C/c2ccccn2)C1 (centres undefined)	·	i	76*	5	-6	-9
CCN(Cc1ccccc1)C(=O)c1cc2c(=O)oc3ccc(C)cc3c2s1	8	i	-1	11	-13	97*
O=C(CCNC(=O)C1CCN(S(=O)(=O)c2ccc(F)cc2)CC1)NCCc1cccc(F)c1	2	i	-2	-25	-2	2
CCCCn1c(N)c(N(CC(C)C)C(=O)C2CC(=O)N(Cc3ccco3)C2)c(=O)[nH]c1=O (centres undefined)	5	i	0	-1	-2	-6
O=C(Nc1cccc(-c2nc3cccnc3s2)c1)c1ccco1	-11	i	2	-7	-3	70*
O=C1C=CC2(O[C@H](c3ccccc3)[C@@H](c3ccccc3)O2)[C@H](Sc2ccccc2O)C1	-17	+	94*	1	7	-18
CCC1=C(OC(=O)N(CC)CC)N2C(=O)OC(=NCCc3c[nH]c4ccccc34)[C@]2(Cc2ccccc2)[C@H]2C1=CC[C@H]1C(=O)N(C)C(=O)[C@H]12	-58	i	-6	8	-4	-7
CC(=O)NC(c1cc(Cl)c2cccnc2c1O)C1CC1 (centres undefined)	5	?	1	3	4	60*
Cc1cc(N2CCN(CCO)CC2)n2nc(C)nc2n1	7	·	·	·	·	·
CCOc1ccc(NC(=O)c2ccc(NC(=O)Cc3n[nH]c(=O)c4ccccc34)cc2)cc1	2	i	1	-6	0	25
Cc1ccccc1OC(C)C(=O)NCCC1=CCCCC1 (centres undefined)	1	·	-7	4	-9	-3
Cc1ccc(C)c2[nH]c(=O)c(CN(Cc3ccco3)S(=O)(=O)c3ccc4c(c3)OCCO4)cc12	-2	+	13	5	3	18
O=C(/C=C/c1ccc([N+](=O)[O-])cc1)OCC(=O)c1ccc[nH]1	2	i	0	3	2	5
COc1cc(-c2cc(NC=O)c3ncc(-c4ccc(C(C)=O)cc4)n3c2)cc(OC)c1OC	6	i	-4	·	·	81*
O=C(NCCN=C1NS(=O)(=O)c2ccccc21)c1ccccc1	-2	i	-2	-15	-2	7
CCOC(=O)c1c(-c2ccccc2)csc1NC(=O)c1cccc(N2C(=O)CCC2=O)c1	2	i	-7	·	-1	7
O=C1C(=O)N(CCO)C(c2ccc(Br)cc2)/C1=C(\O)c1ccccc1 (centres undefined)	-9	i	1	4	-1	7
COc1ccc(N(CC(=O)Nc2nc3ccc(C)cc3s2)S(=O)(=O)c2c(C)nn(C)c2C)cc1	-19	+	-9	1	-2	6
COc1ccc(C(C[N+](=O)[O-])c2c(-c3ccccc3)cc3ccccn23)c(OC)c1 (centres undefined)	-8	·	41*	-9	4	-3
CC(=O)Oc1ccc2c(=O)c(Oc3ccccc3)c(C)oc2c1OC(C)=O	0	i	3	-22	13	65*
CN1C(=O)C(c2cn(C)c3ccccc23)(c2cn(C)c3ccccc23)c2cc(F)ccc21	-7	i	-2	·	·	·
SMILES	HGIII-sPLA2 inh	Myeloid diff MLP	ABHD5 PLIN5 PPI	Rtt109 HAT inh	DAGLB inhibitor	H9c2 protect
CCCCC(CCCC)=N/N=C/c1c(O)n(CC)c2cc(C3=NNC(=O)CC3)ccc12	-5	i	3	-26	3	19
COC(=O)CSc1nnc(C)n1-c1ccc(C)cc1	1	+	0	-3	0	-2
COc1cccc(/C=N/NC(=O)COc2cccc3cccnc23)c1O	-26	i	6	11	0	47
Cc1ccc(NC(=S)N/N=C/c2c(C)[nH]c3ccccc23)cc1	-9	i	-2	12	-2	-15
O=C(CNC(=O)C(c1ccccc1)c1ccccc1)N/N=C\c1cccc(O)c1	-19	i	6	13	2	-1
CCN1C(=O)/C(=C2/C=CC=CN2C)SC1=S	11	i	2	-1	2	-3
COC(=O)c1ccccc1NC(=O)C1CCCO1 (centres undefined)	0	+	4	3	0	5
CC(=O)c1ccc(OCc2cc(C(=O)N(C)CCOc3ccc(C)cc3)no2)cc1	-21	i	0	-3	-3	-21
COC1=CC2(O)CCCC2=CC1=O (centres undefined)	9	+	9	-1	5	9
Cc1ccc(S(=O)(=O)N2C[C@H]3C(=O)C[C@@H](c4ccccc4)N(S(=O)(=O)c4ccc(C)cc4)[C@H]3C[C@H]2c2cccc(Cl)c2)cc1	-15	+	-6	·	-13	-4
CC(C)Nc1nc(NCCOc2ccccc2Cl)c2sc(-c3ccccc3)cc2n1	0	i	5	·	·	-28
Nc1nc(CSCc2ccccc2)nc(N2CCOCC2)n1	1	i	-4	2	0	-6
CCC(=O)Nc1ccc(Nc2nc(C)c([N+](=O)[O-])c(Nc3ccc(NC(=O)CC)cc3)n2)cc1	-26	i	2	1	8	70*
CCN1/C(=C\C(=S)Nc2ccccc2)Sc2ccccc21	3	?	-3	10	3	-26
CN(O)C(=O)Nc1ccc([N+](=O)[O-])cc1	-10	i	-3	3	1	-12
CCN(CC)Cc1ccc(NC(=O)c2sc3cc(Cl)ccc3c2Cl)cc1	-6	+	11	-3	0	-4
COc1ccc(-c2oc(=O)c3cc(OC)c(OC)cc3c2C#CCCO)cc1	-28	i	2	3	-2	66*
COc1ccc(-n2c(SCC(=O)Nc3ccc(NC(C)=O)cc3)nc3ccccc3c2=O)cc1	2	i	0	-5	0	-2
Fc1cccc(/C=N/Nc2ccc3ccccc3n2)c1	20*	i	3	-4	-6	-15
O=C(C(=O)N(Cc1ccccc1)Cc1ccccc1)c1c(-c2ccccc2)[nH]c2ccccc12	-13	i	-7	-2	-6	86*

Screening data: PubChem, several laboratories
